Test results as given in ChEMBL document CHEMBL1961873, “Compounds: GSK PKIS; Assays: Nanosyn kinase panel” (2012).
Values joined by “and” are separate entries in the source; they are usually repeats but may differ in a detail not shown here. Equal entries are not always repeated.

Key:
[1] = biological target: Tyrosine-protein kinase receptor UFO (Homo sapiens) (UniProt P30530); conditions: at 1 µM
[2] = biological target: Tyrosine-protein kinase Blk (Homo sapiens) (UniProt P51451); conditions: at 0.1 µM
[3] = biological target: Tyrosine-protein kinase Blk (Homo sapiens) (UniProt P51451); conditions: at 1 µM
[4] = biological target: T1, Cytoplasmic tyrosine-protein kinase BMX (Homo sapiens) (UniProt P51813); conditions: at 0.1 µM
T1 sequence (whole entry): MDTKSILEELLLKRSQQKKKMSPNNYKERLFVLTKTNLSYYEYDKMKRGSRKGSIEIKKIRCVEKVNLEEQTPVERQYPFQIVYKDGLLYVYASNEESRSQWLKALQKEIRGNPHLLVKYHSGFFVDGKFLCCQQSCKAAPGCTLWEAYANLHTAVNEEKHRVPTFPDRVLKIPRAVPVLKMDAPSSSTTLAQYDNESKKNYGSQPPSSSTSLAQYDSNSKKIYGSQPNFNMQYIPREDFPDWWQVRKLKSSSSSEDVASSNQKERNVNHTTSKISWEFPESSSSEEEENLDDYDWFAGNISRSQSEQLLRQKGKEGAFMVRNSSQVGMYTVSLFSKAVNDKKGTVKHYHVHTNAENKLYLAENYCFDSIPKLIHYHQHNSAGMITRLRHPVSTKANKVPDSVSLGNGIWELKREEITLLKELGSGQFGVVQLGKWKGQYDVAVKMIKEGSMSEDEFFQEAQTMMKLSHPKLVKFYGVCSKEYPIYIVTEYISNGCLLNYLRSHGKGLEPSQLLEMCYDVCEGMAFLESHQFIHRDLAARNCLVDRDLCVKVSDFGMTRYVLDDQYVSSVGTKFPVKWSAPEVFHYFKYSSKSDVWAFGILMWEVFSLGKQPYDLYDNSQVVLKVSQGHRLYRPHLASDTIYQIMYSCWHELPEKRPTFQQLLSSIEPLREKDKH

[5] = biological target: T1, Cytoplasmic tyrosine-protein kinase BMX (Homo sapiens); conditions: at 1 µM
[6] = biological target: Protein-tyrosine kinase 6 (Homo sapiens) (UniProt Q13882); conditions: at 0.1 µM
[7] = biological target: Protein-tyrosine kinase 6 (Homo sapiens) (UniProt Q13882); conditions: at 1 µM
[8] = biological target: Tyrosine-protein kinase BTK (Homo sapiens) (UniProt Q06187); conditions: at 0.1 µM
[9] = biological target: Tyrosine-protein kinase BTK (Homo sapiens) (UniProt Q06187); conditions: at 1 µM
[10] = biological target: Tyrosine-protein kinase CSK (Homo sapiens) (UniProt P41240); conditions: at 0.1 µM
[11] = biological target: Tyrosine-protein kinase CSK (Homo sapiens) (UniProt P41240); conditions: at 1 µM
[12] = biological target: T2, Discoidin domain-containing receptor 2 (Homo sapiens) (UniProt Q16832); conditions: at 0.1 µM
T2 sequence (whole entry): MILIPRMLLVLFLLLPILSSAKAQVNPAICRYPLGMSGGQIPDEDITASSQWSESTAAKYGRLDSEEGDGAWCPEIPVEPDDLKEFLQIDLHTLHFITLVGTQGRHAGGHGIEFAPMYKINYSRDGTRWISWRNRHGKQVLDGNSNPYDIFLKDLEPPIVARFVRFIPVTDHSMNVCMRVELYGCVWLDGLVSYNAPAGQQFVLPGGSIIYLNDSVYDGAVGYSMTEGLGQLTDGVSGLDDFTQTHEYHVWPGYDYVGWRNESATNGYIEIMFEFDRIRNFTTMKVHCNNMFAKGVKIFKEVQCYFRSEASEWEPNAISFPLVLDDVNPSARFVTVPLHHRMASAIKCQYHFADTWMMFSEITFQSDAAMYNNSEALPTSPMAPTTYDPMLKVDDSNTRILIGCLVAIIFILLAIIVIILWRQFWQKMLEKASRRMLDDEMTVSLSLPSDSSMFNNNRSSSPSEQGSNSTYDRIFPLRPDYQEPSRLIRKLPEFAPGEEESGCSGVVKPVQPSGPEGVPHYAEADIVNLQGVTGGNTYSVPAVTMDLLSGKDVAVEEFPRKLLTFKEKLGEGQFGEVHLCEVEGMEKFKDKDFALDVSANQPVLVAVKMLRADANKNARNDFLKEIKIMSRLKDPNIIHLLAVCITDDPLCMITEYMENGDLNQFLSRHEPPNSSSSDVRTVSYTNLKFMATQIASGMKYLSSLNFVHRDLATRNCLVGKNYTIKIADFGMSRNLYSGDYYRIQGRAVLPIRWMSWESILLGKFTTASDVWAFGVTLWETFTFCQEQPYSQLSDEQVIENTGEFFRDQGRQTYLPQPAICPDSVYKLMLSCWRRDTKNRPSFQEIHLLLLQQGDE

[13] = biological target: T2, Discoidin domain-containing receptor 2 (Homo sapiens); conditions: at 1 µM
[14] = biological target: Epidermal growth factor receptor (Homo sapiens) (UniProt P00533); conditions: at 0.1 µM
[15] = biological target: Epidermal growth factor receptor (Homo sapiens) (UniProt P00533); conditions: at 1 µM
[16] = tested on: Epidermal growth factor receptor (Homo sapiens), P00533 [L858R]; conditions: at 0.1 µM
[17] = tested on: Epidermal growth factor receptor (Homo sapiens), P00533 [L858R]; conditions: at 1 µM
[18] = tested on: Epidermal growth factor receptor (Homo sapiens), P00533 [L861Q]; conditions: at 0.1 µM
[19] = tested on: Epidermal growth factor receptor (Homo sapiens), P00533 [L861Q]; conditions: at 1 µM
[20] = tested on: Epidermal growth factor receptor (Homo sapiens), P00533 [T790M]; conditions: at 0.1 µM

Chain of Tyrosine-protein kinase CSK (Homo sapiens) (P41240 2-450 limits assumed): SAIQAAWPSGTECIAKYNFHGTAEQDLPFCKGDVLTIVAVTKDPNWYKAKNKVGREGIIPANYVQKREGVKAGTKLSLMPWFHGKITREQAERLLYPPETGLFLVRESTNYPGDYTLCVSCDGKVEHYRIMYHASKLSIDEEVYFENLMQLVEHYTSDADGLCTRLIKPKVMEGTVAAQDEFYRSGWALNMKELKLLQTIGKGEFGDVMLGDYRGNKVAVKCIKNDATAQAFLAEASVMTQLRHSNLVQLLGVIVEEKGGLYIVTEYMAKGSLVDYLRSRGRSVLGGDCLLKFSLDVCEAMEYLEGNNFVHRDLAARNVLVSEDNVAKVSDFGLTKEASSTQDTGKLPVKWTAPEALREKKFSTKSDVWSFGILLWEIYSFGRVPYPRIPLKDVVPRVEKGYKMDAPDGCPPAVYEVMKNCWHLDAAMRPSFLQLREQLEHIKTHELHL
Chain of Tyrosine-protein kinase receptor UFO (Homo sapiens) (P30530 whole entry): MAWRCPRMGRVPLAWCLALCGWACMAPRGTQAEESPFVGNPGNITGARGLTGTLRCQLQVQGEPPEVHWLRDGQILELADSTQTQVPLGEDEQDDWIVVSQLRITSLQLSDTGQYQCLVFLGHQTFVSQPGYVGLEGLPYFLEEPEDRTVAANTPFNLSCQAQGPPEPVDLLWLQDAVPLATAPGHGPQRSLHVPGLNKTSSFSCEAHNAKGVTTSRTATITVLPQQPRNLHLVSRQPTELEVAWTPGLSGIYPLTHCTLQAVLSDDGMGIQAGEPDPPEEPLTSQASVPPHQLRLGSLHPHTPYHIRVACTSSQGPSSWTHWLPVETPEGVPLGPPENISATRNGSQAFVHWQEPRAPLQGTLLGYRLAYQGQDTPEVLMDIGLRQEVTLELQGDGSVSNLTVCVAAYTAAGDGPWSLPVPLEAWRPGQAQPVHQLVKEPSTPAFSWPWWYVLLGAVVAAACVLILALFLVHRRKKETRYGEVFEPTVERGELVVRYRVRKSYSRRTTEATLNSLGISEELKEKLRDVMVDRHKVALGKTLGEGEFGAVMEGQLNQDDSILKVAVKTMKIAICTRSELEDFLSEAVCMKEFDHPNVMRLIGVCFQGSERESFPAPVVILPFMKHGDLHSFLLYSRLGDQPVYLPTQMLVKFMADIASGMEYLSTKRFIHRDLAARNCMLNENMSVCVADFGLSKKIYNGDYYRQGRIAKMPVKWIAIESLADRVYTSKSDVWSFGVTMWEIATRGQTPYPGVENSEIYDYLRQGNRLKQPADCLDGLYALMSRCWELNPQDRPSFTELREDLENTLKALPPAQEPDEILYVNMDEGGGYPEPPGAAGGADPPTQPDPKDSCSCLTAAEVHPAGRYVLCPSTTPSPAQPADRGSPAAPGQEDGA
Chain of Protein-tyrosine kinase 6 (Homo sapiens) (Q13882 whole entry, looked up): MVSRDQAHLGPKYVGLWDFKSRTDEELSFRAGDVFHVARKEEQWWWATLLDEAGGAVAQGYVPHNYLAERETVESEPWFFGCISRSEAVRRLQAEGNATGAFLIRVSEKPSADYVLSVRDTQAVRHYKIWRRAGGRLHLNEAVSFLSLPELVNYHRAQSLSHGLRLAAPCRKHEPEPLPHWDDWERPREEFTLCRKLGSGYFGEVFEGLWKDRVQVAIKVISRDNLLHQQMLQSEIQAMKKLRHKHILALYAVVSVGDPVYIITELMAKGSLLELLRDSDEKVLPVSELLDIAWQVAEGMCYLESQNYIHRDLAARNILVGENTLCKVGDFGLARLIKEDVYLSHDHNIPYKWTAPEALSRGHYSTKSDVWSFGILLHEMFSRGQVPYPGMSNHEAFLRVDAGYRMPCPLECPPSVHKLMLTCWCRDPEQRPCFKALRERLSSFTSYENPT
Chain of Epidermal growth factor receptor (Homo sapiens), P00533 [L858R] (P00533 whole entry L858R): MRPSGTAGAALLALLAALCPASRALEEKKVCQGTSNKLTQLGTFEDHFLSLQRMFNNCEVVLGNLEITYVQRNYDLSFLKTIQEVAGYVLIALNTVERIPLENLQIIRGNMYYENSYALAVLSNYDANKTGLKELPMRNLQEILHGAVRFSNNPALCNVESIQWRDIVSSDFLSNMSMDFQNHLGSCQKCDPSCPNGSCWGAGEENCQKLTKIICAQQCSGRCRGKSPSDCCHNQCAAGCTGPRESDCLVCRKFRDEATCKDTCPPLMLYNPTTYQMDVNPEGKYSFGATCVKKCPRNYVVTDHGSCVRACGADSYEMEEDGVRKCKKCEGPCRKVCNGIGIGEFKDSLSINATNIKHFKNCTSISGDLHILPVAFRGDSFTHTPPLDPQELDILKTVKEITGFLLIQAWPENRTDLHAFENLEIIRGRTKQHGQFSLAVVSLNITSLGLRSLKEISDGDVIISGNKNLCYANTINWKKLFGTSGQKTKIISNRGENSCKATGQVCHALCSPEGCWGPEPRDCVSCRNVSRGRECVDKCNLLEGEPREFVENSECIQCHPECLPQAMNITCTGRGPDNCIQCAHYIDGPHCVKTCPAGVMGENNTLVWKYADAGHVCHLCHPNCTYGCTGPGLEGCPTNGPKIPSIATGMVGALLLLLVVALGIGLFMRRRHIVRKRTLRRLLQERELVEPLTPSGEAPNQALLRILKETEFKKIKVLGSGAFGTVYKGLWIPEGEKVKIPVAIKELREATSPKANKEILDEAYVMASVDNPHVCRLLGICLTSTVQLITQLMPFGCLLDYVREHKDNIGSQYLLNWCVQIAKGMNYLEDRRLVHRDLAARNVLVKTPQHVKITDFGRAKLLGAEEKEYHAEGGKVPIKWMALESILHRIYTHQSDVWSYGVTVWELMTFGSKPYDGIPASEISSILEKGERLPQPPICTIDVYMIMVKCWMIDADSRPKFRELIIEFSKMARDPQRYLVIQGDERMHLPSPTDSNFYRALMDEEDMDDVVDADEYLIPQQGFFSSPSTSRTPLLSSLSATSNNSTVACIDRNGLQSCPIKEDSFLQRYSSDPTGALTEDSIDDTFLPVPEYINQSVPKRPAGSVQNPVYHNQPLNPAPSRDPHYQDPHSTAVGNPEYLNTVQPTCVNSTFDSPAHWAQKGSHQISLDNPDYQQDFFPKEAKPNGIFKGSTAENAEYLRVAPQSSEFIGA
Chain of Tyrosine-protein kinase Blk (Homo sapiens) (P51451 2-505 limits assumed): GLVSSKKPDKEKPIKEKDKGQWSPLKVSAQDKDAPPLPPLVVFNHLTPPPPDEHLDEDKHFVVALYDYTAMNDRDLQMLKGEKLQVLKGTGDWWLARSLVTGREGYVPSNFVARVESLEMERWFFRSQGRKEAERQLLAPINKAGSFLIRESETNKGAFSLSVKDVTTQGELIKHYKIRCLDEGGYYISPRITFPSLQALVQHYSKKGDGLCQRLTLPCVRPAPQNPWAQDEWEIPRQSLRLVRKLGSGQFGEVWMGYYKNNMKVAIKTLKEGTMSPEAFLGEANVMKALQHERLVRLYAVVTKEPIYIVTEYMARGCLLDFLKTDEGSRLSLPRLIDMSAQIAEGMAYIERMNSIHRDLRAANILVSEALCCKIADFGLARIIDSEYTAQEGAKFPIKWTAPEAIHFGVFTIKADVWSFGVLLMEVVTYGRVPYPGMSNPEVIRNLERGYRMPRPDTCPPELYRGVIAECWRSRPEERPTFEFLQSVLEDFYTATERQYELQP
Chain of Tyrosine-protein kinase BTK (Homo sapiens) (Q06187 whole entry): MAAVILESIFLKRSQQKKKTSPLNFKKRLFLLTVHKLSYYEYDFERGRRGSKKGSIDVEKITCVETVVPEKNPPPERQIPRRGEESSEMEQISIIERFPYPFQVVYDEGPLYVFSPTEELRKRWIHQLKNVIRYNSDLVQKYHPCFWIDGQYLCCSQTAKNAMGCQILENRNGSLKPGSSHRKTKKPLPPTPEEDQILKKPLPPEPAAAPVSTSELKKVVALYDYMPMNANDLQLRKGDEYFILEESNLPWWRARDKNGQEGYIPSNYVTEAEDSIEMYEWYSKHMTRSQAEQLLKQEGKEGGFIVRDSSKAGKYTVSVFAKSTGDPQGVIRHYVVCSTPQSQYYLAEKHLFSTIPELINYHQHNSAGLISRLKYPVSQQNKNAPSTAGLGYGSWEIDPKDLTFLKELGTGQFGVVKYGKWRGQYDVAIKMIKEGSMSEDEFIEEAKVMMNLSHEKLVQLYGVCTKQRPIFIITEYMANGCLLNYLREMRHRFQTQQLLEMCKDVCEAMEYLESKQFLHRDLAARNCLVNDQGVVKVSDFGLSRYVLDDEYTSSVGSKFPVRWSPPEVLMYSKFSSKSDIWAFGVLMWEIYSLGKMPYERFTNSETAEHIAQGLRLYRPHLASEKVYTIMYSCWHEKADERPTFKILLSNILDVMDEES

Molecule `Fc1ccc(Nc2nccc(-c3c(-c4ccc(C(F)(F)F)cc4)nn4ncccc34)n2)cc1F` has an inhibition [1] of -7.82%, an inhibition [2] of 2.43% and an inhibition [3] of 2.03%. For the same molecule, the inhibition [4] was 0.77%, the inhibition [5] was 5.09% and the inhibition [6] was 3.39%. The inhibition [7] was 0.92%, the inhibition [8] was 1.62% and the inhibition [9] was 0.94%. For the same molecule, the inhibition [10] was 1.84%, the inhibition [11] was 0.02% and the inhibition [12] was 0.84%. The inhibition [13] was 1.01%, the inhibition [14] was -6.64% and the inhibition [15] was 2.88%. For the same molecule, the inhibition [16] was 4.49%, the inhibition [17] was 2.96% and the inhibition [18] was 2.39%. For the same molecule, the inhibition [19] was -0.05% and the inhibition [20] was 2.44%.
In the case of `CC1(C)CC(n2cnc(-c3ccc(F)cc3)c2-c2ccnc(N)n2)CC(C)(C)N1`, the inhibition [1] is reported as 1.58%, the inhibition [2] is reported as 0.51% and the inhibition [3] is reported as 1.43%. It also gave an inhibition [4] of -2.57%, an inhibition [5] of 1.06% and an inhibition [6] of -2.17%. The inhibition [7] was 1.66%, the inhibition [8] was -1.42% and the inhibition [9] was -1.35%. For the same molecule, the inhibition [10] was -0.2%, the inhibition [11] was -2.23% and the inhibition [12] was 1.3%. For the same molecule, the inhibition [13] was -0.87%, the inhibition [14] was 0.38% and the inhibition [15] was -0.12%. It also gave an inhibition [16] of -1.07%, an inhibition [17] of 0.2% and an inhibition [18] of -0.41%. It also gave an inhibition [19] of -1% and an inhibition [20] of -0.77%.
With `COc1cc(N2CCN(C(C)C)CC2)ccc1Nc1nc(Nc2cccc(F)c2C(=O)O)c2cc[nH]c2n1` the inhibition [1] was 37.3%, the inhibition [2] was 2.92% and the inhibition [3] was 4.31%. It also gave an inhibition [4] of 2.19%, an inhibition [5] of 4.13% and an inhibition [6] of 4.63%. For the same molecule, the inhibition [7] was 8.17%, the inhibition [8] was -0.37% and the inhibition [9] was 0.06%. It also gave an inhibition [10] of 5.06%, an inhibition [11] of 7.02% and an inhibition [12] of 1.68%. The inhibition [13] was 1.98%, the inhibition [14] was 0.15% and the inhibition [15] was 3.33%. The inhibition [16] was 4.84%, the inhibition [17] was 12.6% and the inhibition [18] was 4.97%. For the same molecule, the inhibition [19] was 5.54% and the inhibition [20] was 6.09%.
With `CN1CCC(C(=O)Nc2n[nH]c3nc(-c4ccc(O)cc4)c(Br)cc23)CC1` the inhibition [1] was -2.51% and -3.39%, the inhibition [2] was -0.49% and 1.32% and the inhibition [3] was 0.8% and 4.39%. The inhibition [4] was 4.12% and 2.58%, the inhibition [5] was 3.63% and 4.39% and the inhibition [6] was 4.15% and 1.12%. For the same molecule, the inhibition [7] was 9.38% and 6.4%, the inhibition [8] was -3.39% and 0.29% and the inhibition [9] was -2.64% and 0.46%. The inhibition [10] was -0.63%, the inhibition [11] was 7.63% and 4.28% and the inhibition [12] was -0.34% and 1.94%. The inhibition [13] was 0.35% and 3.34%, the inhibition [14] was -1.4% and 2.45% and the inhibition [15] was -1.83% and 5.5%. For the same molecule, the inhibition [16] was 3.81% and 2.33%, the inhibition [17] was 5.88% and 4.98% and the inhibition [18] was 2.69% and 0.43%. The inhibition [19] was 2.01% and 1.22% and the inhibition [20] was 2.13% and 0.11%.
`Cn1c(-c2nonc2N)nc2cnccc21` gave an inhibition [1] of -1.86%, an inhibition [2] of 0.51% and an inhibition [3] of 0.41%. The inhibition [4] was 9.58%, the inhibition [5] was 4.09% and the inhibition [6] was 4.32%. The inhibition [7] was 4.24%, the inhibition [8] was 0.86% and the inhibition [9] was 0.33%. For the same molecule, the inhibition [10] was 3.1%, the inhibition [11] was -0.66% and the inhibition [12] was 0.53%. It also gave an inhibition [13] of 2.78%, an inhibition [14] of 8.18% and an inhibition [15] of 8.08%. It also gave an inhibition [16] of 3.74%, an inhibition [17] of 5.92% and an inhibition [18] of 3.1%. The inhibition [19] was 4.3% and the inhibition [20] was 1.55%.
`CS(=O)(=O)Nc1ccc(-c2ccc3c(NC(=O)C4CC4)n[nH]c3c2)cc1` showed an inhibition [1] of 0.24%, an inhibition [2] of 2.19% and an inhibition [3] of 9.5%. The inhibition [4] was -5.43%, the inhibition [5] was 4.64% and the inhibition [6] was 1.77%. The inhibition [7] was 2.53%, the inhibition [8] was 1% and the inhibition [9] was 1.7%. For the same molecule, the inhibition [10] was 3.59%, the inhibition [11] was 0.41% and the inhibition [12] was 1.42%. For the same molecule, the inhibition [13] was 0.51%, the inhibition [14] was -0.2% and the inhibition [15] was 2.27%. For the same molecule, the inhibition [16] was 2.52%, the inhibition [17] was -0.4% and the inhibition [18] was 2.28%. The inhibition [19] was -2.37% and the inhibition [20] was 2.21%.
